# Measured values taken from PubChem BioAssay.
# For part of these data: Measured potencies and affinities stand elsewhere. Active and inactive are the calls of the source.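 How the source made its calls, unless noted: active means fluorescence ratio normalized to control raised more than 50% in primary screen plus both repeat runs; inactive means the rest.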
# How the values were obtained:
# [1] = tested on: TRPC4 beta (transient receptor potential cation channel C4), mouse; assay: activators of mouse TRPC4 channel, confirmation, cell-based, Fluo4 calcium, HEK293 TRPC4beta/mu-opioid, duplicates, 10 µM (AID 2426); conditions: Fluo4 calcium fluorescence, at 10 µM; stronger effect = higher value
# [2] = tested on: transient receptor potential cation channel C4 beta (TRPC4), mouse; assay: activators of mouse TRPC4 channel, confirmation, cell-based, second round, Fluo4, HEK293 TRPC4beta/mu-opioid, 1 µM (AID 2461;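 active means primary screen active and over 50% activation in each of two duplicate runs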); conditions: Fluo4 calcium fluorescence, at 1 µM; stronger effect = higher value
# [3] = tested on: TRPC4 (transient receptor potential cation channel C4 beta), mouse; assay: positive allosteric modulators of mouse TRPC4, confirmation, cell-based, second round, Fluo-4, HEK293 TRPC4beta/mu-opioid, 1 µM (AID 2554;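 active means primary screen hit whose fluorescence ratio, in both repeats, exceeds the weak agonist control mean by 3 SD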); conditions: DAMGO EC20, Fluo-4 calcium flux, at 1 µM; stronger effect = higher value
# [4] = tested on: TRPC4 beta (transient receptor potential cation channel C4), mouse; assay: positive allosteric modulators of mouse TRPC4, confirmation, cell-based, Fluo-4, HEK293 TRPC4beta/mu-opioid (AID 2555;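 active means primary screen hit whose calcium fluorescence ratio, in both repeats, exceeds the weak agonist control mean by 3 SD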); conditions: DAMGO EC20, Fluo-4 calcium flux, at 10 µM; stronger effect = higher value
# [5] = target: Short transient receptor potential channel 4 (Mus musculus) (UniProt Q9QUQ5); assay: inhibitors of mouse TRPC4 channel, confirmation, cell-based, Fluo4, HEK293 TRPC4beta/mu-opioid (AID 2636;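 active means calcium signal cut by more than 3 SD below the full-agonist control yet still positive, in both repeats and the earlier primary screen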); conditions: DAMGO, Fluo4 calcium flux, at 10 µM; stronger effect = higher value
# Short transient receptor potential channel 4 (Mus musculus), sequence (Q9QUQ5 whole entry, looked up): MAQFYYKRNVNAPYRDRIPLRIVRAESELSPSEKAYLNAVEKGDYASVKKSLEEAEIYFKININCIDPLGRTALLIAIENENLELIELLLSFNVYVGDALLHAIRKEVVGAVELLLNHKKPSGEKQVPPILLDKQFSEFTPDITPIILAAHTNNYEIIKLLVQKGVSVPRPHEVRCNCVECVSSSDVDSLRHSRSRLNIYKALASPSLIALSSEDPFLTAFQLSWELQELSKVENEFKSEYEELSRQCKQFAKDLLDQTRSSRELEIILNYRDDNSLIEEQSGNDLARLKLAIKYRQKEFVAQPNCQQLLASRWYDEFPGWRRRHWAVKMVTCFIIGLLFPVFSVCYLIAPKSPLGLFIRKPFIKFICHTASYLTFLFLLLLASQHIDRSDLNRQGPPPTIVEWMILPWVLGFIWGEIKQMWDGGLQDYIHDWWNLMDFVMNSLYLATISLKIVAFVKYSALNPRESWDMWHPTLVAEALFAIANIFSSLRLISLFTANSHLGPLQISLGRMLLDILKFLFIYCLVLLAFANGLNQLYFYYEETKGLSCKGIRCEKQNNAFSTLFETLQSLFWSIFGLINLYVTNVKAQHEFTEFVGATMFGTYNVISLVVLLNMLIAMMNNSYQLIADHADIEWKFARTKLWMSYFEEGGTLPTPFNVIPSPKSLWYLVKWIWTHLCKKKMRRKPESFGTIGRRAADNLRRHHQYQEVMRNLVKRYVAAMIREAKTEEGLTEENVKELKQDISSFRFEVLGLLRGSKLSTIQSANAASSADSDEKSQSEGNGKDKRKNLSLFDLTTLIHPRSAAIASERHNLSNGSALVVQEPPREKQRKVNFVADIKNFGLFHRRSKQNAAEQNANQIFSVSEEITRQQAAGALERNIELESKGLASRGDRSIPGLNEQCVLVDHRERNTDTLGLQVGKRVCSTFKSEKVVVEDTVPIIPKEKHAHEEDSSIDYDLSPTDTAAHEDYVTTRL
# [6] = target: Short transient receptor potential channel 4 (Mus musculus) (UniProt Q9QUQ5); assay: inhibitors of mouse TRPC4 channel, confirmation, cell-based, second round, Fluo4, HEK293 TRPC4beta/mu-opioid, 1 µM (AID 2637;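 active means calcium signal ratio cut to more than 3 SD under the fully stimulated control mean yet still positive, in both repeats and the primary screen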); conditions: Fluo4 calcium flux, DAMGO, at 1 µM; stronger effect = higher value
# [7] = target: Short transient receptor potential channel 4 (Mus musculus) (UniProt Q9QUQ5); assay: mouse TRPC4 channel activators, dose response, cell-based, HEK293 TRPC4/mu-opioid, Fluo-4 calcium (AID 434937;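 active means primary screen activator hit with a dose response curve and TRPC4 channel activation at any tested dose; inactive means no activation, no dose response, or not a primary hit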)
# [8] = target: Short transient receptor potential channel 4 (Mus musculus) (UniProt Q9QUQ5); assay: TRPC4 positive allosteric modulators, dose response, cell-based, HEK293 TRPC4/mu-opioid, Fluo-4 calcium, EC20 DAMGO (AID 434941;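 active means earlier screen potentiator hit that boosts the TRPC4 ion channel at some dose, with a dose response; inactive means no potentiation, no dose response, or not a prior hit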;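 further: calcium entry triggered by an EC20 dose of DAMGO at the co-expressed mu-opioid receptor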)
# [9] = target: Short transient receptor potential channel 4 (Mus musculus) (UniProt Q9QUQ5); assay: mouse TRPC4 channel inhibitors, dose response, cell-based, HEK293 TRPC4/mu-opioid, Fluo-4 calcium (AID 434942;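 active means primary screen inhibitor hit that blocks the TRPC4 channel at some tested dose, yielding a dose curve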)
# [10] = target: Short transient receptor potential channel 6 (Mus musculus) (UniProt Q61143); assay: inhibition of mouse TRPC6 channel, confirmation, selectivity assay for TRPC4 inhibitor project, cell-based, HEK293, membrane potential dye, duplicate (AID 434948;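 active means active in primary screen and both duplicates, each dropping signal beyond three positive-control SD with fluorescence still positive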); conditions: HEK293 TRPC6, membrane potential dye fluorescence, at 10 µM, stimulated with maximal-effect acetylcholine; stronger effect = higher value
# Short transient receptor potential channel 6 (Mus musculus), sequence (Q61143 whole entry, looked up): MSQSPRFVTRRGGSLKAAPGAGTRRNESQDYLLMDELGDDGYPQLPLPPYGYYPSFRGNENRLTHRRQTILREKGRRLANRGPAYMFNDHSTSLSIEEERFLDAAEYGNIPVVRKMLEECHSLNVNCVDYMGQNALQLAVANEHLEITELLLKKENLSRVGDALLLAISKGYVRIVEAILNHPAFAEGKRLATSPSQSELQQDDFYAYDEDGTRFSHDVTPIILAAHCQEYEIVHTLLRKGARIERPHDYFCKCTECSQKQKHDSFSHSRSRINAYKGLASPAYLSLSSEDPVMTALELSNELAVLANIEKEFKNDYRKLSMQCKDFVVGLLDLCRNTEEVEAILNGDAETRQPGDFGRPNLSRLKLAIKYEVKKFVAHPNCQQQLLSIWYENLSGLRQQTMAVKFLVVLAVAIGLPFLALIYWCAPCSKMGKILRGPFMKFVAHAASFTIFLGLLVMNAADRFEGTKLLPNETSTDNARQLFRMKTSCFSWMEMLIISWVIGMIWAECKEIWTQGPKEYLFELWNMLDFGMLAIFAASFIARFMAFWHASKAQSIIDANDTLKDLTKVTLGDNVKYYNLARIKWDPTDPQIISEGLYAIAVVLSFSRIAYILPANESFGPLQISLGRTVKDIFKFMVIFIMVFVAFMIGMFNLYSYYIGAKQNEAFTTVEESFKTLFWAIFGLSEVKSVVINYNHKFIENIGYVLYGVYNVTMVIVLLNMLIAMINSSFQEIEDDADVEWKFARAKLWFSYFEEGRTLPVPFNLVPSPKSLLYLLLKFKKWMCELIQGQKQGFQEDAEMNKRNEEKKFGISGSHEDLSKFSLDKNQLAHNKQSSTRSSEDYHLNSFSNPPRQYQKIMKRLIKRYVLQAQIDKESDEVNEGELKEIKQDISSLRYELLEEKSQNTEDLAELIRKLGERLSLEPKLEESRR
# [11] = target: Short transient receptor potential channel 6 (Mus musculus) (UniProt Q61143); assay: activation of mouse TRPC6 channel, confirmation, selectivity assay for TRPC4 activator project, cell-based, HEK293, membrane potential dye, duplicate (AID 434950;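 active means membrane potential signal rise above negative control mean plus 3 SD in both duplicates, also active in the earlier TRPC4 screen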;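 on activation: 0% = buffer only wells and 100% = acetylcholine maximal-effect wells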); conditions: HEK293 TRPC6, membrane potential fluorescence, at 10 µM; stronger effect = higher value
# [12] = target: Short transient receptor potential channel 6 (Mus musculus) (UniProt Q61143); assay: TRPC6 potentiation by TRPC4 potentiator hits, confirmation, selectivity assay for TRPC4 potentiator project, HEK293 cells, membrane potential dye, duplicate (AID 434952;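 active means compound raising the membrane signal above positive-control mean plus 3 SD in both repeats, and a primary screen hit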); conditions: HEK293 TRPC6, membrane potential dye fluorescence, at 10 µM, maximal acetylcholine added after compound; stronger effect = higher value
# [13] = target: Short transient receptor potential channel 4 (Mus musculus) (UniProt Q9QUQ5); assay: calcium flux activators in TRPC4/5HT1a cells, counter-screen for TRPC4 activator project, cell-based, second counter screen, HEK293 TRPC4/5HT1a, Fluo-4 (AID 434977;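 active means calcium signal rise above buffer-control mean plus 5 SD in both duplicates, and also a hit in the primary screen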); conditions: Fluo-4 calcium flux, at 10 µM; stronger effect = higher value
# [14] = calcium flux inhibitors in TRPC4/5HT1a cells, confirmation, counter-screen for TRPC4 inhibitor project, cell-based, second counter screen, HEK293 TRPC4/5HT1a, Fluo-4 (AID 434978;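 active means primary screen active whose calcium signal fell more than 3 SD beyond the full-serotonin control mean in both duplicate plates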;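 further: serotonin given first at submaximal then at maximal dose after compound preincubation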); conditions: Fluo-4 calcium flux, at 10 µM, serotonin added to trigger calcium flux; stronger effect = higher value
# [15] = tested on: TRPC4 (mouse), co-expressed with 5HT1a in HEK293; assay: calcium flux potentiators in TRPC4/5HT1a cells, confirmation, counter-screen for TRPC4 potentiator project, cell-based, second counter screen, HEK293 TRPC4/5HT1a, Fluo-4 (AID 434979;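 active means signal rise over 3 SD above mean of control wells given weak agonist, in both repeats and first screen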); conditions: Fluo-4 calcium flux, at 10 µM, serotonin added at its EC20 dose; stronger effect = higher value
# [16] = calcium flux activation in mu-opioid HEK293 cells, confirmation, counter-screen for TRPC4 activator project, cell-based, HEK293 mu-opioid receptor line (AID 449723;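 active means hit in primary screen, with calcium signal over 5 SD above buffer well mean in both duplicates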;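 further: counter screen cells carry the mu-opioid receptor alone and lack TRPC4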); conditions: Fluo-4 calcium fluorescence, at 10 µM; stronger effect = higher value
# [17] = calcium flux enhancement in mu-opioid HEK293 cells, confirmation, counter-screen for TRPC4 allosteric potentiator project, cell-based, HEK293 mu-opioid receptor line (AID 449724;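 active means calcium signal rise more than 3 SD above the low-dose agonist control mean, in both duplicate plates and the primary screen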); conditions: Fluo-4 calcium flux, at 10 µM, compound added before EC20 DAMGO stimulus; stronger effect = higher value
smiles,measurement,setting,value
CCOC(=O)c1c(C)n(-c2ccc(C)cc2)c2ccc(OCC(O)CNCC3CCCO3)cc12 (stereo not given),outcome,[1],inactive
same,outcome,[2],inactive
same,outcome,[3],inactive
same,outcome,[4],inactive
same,outcome,[5],inactive
same,outcome,[6],inactive
same,outcome,[7],inactive
same,outcome,[8],inactive
same,outcome,[9],inactive
same,outcome,[10],inactive
same,outcome,[11],inactive
same,outcome,[12],inactive
same,outcome,[13],inactive
same,outcome,[14],inactive
same,potentiation,[15],24.6% (active)
same,outcome,[16],inactive
same,outcome,[17],inactive
CCOC(=O)C1C(=O)C=C(c2ccc(C)cc2)CC1c1cccc([N+](=O)[O-])c1 (stereo not given),outcome,[1],inactive
same,outcome,[2],inactive
same,outcome,[3],inactive
same,potentiation,[4],46% (active)
same,outcome,[5],inactive
same,outcome,[6],inactive
same,outcome,[7],inactive
same,outcome,[8],inactive
same,outcome,[9],inactive
same,outcome,[10],inactive
same,outcome,[11],inactive
same,outcome,[12],inactive
same,outcome,[13],inactive
same,outcome,[14],inactive
same,potentiation,[15],38.9% (active)
same,outcome,[16],inactive
same,outcome,[17],inactive
Cc1cc(N2CCN(C)CC2)n2cc(-c3ccc(F)cc3)nc2n1,outcome,[1],inactive
same,outcome,[2],inactive
same,potentiation,[3],11% (active)
same,outcome,[4],inactive
same,outcome,[5],inactive
same,outcome,[6],inactive
same,outcome,[7],inactive
same,outcome,[8],inactive
same,outcome,[9],inactive
same,outcome,[10],inactive
same,outcome,[11],inactive
same,outcome,[12],inactive
same,outcome,[13],inactive
same,outcome,[14],inactive
same,potentiation,[15],26.1% (active)
same,outcome,[16],inactive
same,outcome,[17],inactive
Cc1cc(Oc2ccc(C(C)(C)C)cc2)nc(N2CCOCC2)n1,outcome,[1],inactive
same,outcome,[2],inactive
same,outcome,[3],inactive
same,potentiation,[4],7% (active)
same,outcome,[5],inactive
same,outcome,[6],inactive
same,outcome,[7],inactive
same,outcome,[8],inactive
same,outcome,[9],inactive
same,outcome,[10],inactive
same,outcome,[11],inactive
same,outcome,[12],inactive
same,outcome,[13],inactive
same,outcome,[14],inactive
same,potentiation,[15],21.6% (active)
same,outcome,[16],inactive
same,outcome,[17],inactive
O=c1oc2ccccc2c(O)c1/C=C1\C=Nc2ccccc21,outcome,[1],inactive
same,outcome,[2],inactive
same,outcome,[3],inactive
same,outcome,[4],inactive
same,outcome,[5],inactive
same,outcome,[6],inactive
same,outcome,[7],inactive
same,outcome,[8],inactive
same,outcome,[9],inactive
same,outcome,[10],inactive
same,activation,[11],32.5% (active)
same,outcome,[12],inactive
same,outcome,[13],inactive
same,outcome,[14],inactive
same,outcome,[15],inactive
same,outcome,[16],inactive
same,outcome,[17],inactive
COc1ccc(CCN2CCCC(CN(C)C(=O)c3ccoc3)C2)cc1 (stereo not given),outcome,[1],inactive
same,outcome,[2],inactive
same,outcome,[3],inactive
same,outcome,[4],inactive
same,outcome,[5],inactive
same,outcome,[6],inactive
same,outcome,[7],inactive
same,outcome,[8],inactive
same,outcome,[9],inactive
same,outcome,[10],inactive
same,outcome,[11],inactive
same,outcome,[12],inactive
same,outcome,[13],inactive
same,outcome,[14],inactive
same,potentiation,[15],14.1% (active)
same,outcome,[16],inactive
same,outcome,[17],inactive
COC(=O)c1cc(N2CCN(C)CC2)nc2ccccc12,outcome,[1],inactive
same,outcome,[2],inactive
same,outcome,[3],inactive
same,outcome,[4],inactive
same,outcome,[5],inactive
same,outcome,[6],inactive
same,outcome,[7],inactive
same,outcome,[8],inactive
same,outcome,[9],inactive
same,outcome,[10],inactive
same,outcome,[11],inactive
same,outcome,[12],inactive
same,outcome,[13],inactive
same,outcome,[14],inactive
same,outcome,[15],inactive
same,outcome,[16],inactive
same,outcome,[17],inactive
NC(=O)NCCN1CCN(c2ncc(C(F)(F)F)cc2Cl)CC1,outcome,[1],inactive
same,outcome,[2],inactive
same,potentiation,[3],8% (active)
same,potentiation,[4],11% (active)
same,outcome,[5],inactive
same,outcome,[6],inactive
same,outcome,[7],inactive
same,outcome,[8],inactive
same,outcome,[9],inactive
same,outcome,[10],inactive
same,outcome,[11],inactive
same,outcome,[12],inactive
same,outcome,[13],inactive
same,outcome,[14],inactive
same,potentiation,[15],22% (active)
same,outcome,[16],inactive
same,outcome,[17],inactive
Cc1ccc2[nH]c(C)c(CCN(Cc3cccnc3)C(=S)NC(C)(C)C)c2c1,outcome,[1],inactive
same,outcome,[2],inactive
same,outcome,[3],inactive
same,outcome,[4],inactive
same,outcome,[5],inactive
same,outcome,[6],inactive
same,outcome,[7],inactive
same,outcome,[8],inactive
same,outcome,[9],inactive
same,outcome,[10],inactive
same,outcome,[11],inactive
same,outcome,[12],inactive
same,outcome,[13],inactive
same,outcome,[14],inactive
same,outcome,[15],inactive
same,outcome,[16],inactive
same,outcome,[17],inactive
CCN1CCN(c2ccc(S(=O)(=O)N3CCCCC3)cc2NC(=O)c2cccc(OC(F)F)c2)CC1,outcome,[1],inactive
same,outcome,[2],inactive
same,potentiation,[3],7% (active)
same,potentiation,[4],18% (active)
same,outcome,[5],inactive
same,outcome,[6],inactive
same,outcome,[7],inactive
same,outcome,[8],inactive
same,outcome,[9],inactive
same,outcome,[10],inactive
same,outcome,[11],inactive
same,outcome,[12],inactive
same,outcome,[13],inactive
same,outcome,[14],inactive
same,potentiation,[15],15.6% (active)
same,outcome,[16],inactive
same,outcome,[17],inactive
Cc1ccc(NC(=O)c2cccs2)cc1,outcome,[1],inactive
same,outcome,[2],inactive
same,outcome,[3],inactive
same,outcome,[4],inactive
same,outcome,[5],inactive
same,outcome,[6],inactive
same,outcome,[7],inactive
same,outcome,[8],inactive
same,outcome,[9],inactive
same,outcome,[10],inactive
same,outcome,[11],inactive
same,outcome,[12],inactive
same,outcome,[13],inactive
same,outcome,[14],inactive
same,outcome,[15],inactive
same,outcome,[16],inactive
same,outcome,[17],inactive
CC(C)Cn1c(O)c(N=NC(=O)c2cccc(S(=O)(=O)N3CCCCC3)c2)c2ccccc21,outcome,[1],inactive
same,outcome,[2],inactive
same,outcome,[3],inactive
same,potentiation,[4],15% (active)
same,outcome,[5],inactive
same,outcome,[6],inactive
same,outcome,[7],inactive
same,outcome,[8],inactive
same,outcome,[9],inactive
same,outcome,[10],inactive
same,outcome,[11],inactive
same,outcome,[12],inactive
same,outcome,[13],inactive
same,outcome,[14],inactive
same,outcome,[15],inactive
same,outcome,[16],inactive
same,outcome,[17],inactive
CC1=NN(C(=O)COc2ccc(C)c(C)c2)C(O)(c2ccc(Cl)cc2)C1 (stereo not given),outcome,[1],inactive
same,outcome,[2],inactive
same,outcome,[3],inactive
same,outcome,[4],inactive
same,outcome,[5],inactive
same,outcome,[6],inactive
same,outcome,[7],inactive
same,outcome,[8],inactive
same,outcome,[9],inactive
same,outcome,[10],inactive
same,outcome,[11],inactive
same,outcome,[12],inactive
same,outcome,[13],inactive
same,outcome,[14],inactive
same,outcome,[15],inactive
same,outcome,[16],inactive
same,outcome,[17],inactive
Cc1ccc(-c2c(C(=O)N/N=C/c3ccc(OC(C)C)cc3)nnn2-c2nonc2N)cc1,outcome,[1],inactive
same,outcome,[2],inactive
same,outcome,[3],inactive
same,outcome,[4],inactive
same,outcome,[5],inactive
same,outcome,[6],inactive
same,outcome,[7],inactive
same,outcome,[8],inactive
same,outcome,[9],inactive
same,outcome,[10],inactive
same,outcome,[11],inactive
same,outcome,[12],inactive
same,outcome,[13],inactive
same,outcome,[14],inactive
same,potentiation,[15],19.3% (active)
same,outcome,[16],inactive
same,outcome,[17],inactive
Cc1cc(Br)ccc1OCCN1CCCC1,outcome,[1],inactive
same,outcome,[2],inactive
same,potentiation,[3],12% (active)
same,outcome,[4],inactive
same,outcome,[5],inactive
same,outcome,[6],inactive
same,outcome,[7],inactive
same,outcome,[8],inactive
same,outcome,[9],inactive
same,outcome,[10],inactive
same,outcome,[11],inactive
same,outcome,[12],inactive
same,outcome,[13],inactive
same,outcome,[14],inactive
same,potentiation,[15],7.25% (active)
same,outcome,[16],inactive
same,outcome,[17],inactive
